High-throughput results: PubChem, several laboratories
eIF4E 4G PPI: inhibitors of eIF4E and eIF4G interaction in translation initiation; TR-FRET eIF4E-eIF4GI(517-606) binding, 2 h; inhibition, % at 21.7 µM; 0.37% of 220,000 active; AID 782
14-3-3 Bad PPI: disrupts binding of bovine 14-3-3 zeta to phospho-Bad peptide | P63103 | TR-FRET 14-3-3zeta/Dy647-pBad peptide displacement, 1 h | inhibition, % at 21.7 µM | 0.71% of 220,000 active;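 active means inhibition above about 70%, limit read from the data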
Target sequence (P63103 whole entry, looked up): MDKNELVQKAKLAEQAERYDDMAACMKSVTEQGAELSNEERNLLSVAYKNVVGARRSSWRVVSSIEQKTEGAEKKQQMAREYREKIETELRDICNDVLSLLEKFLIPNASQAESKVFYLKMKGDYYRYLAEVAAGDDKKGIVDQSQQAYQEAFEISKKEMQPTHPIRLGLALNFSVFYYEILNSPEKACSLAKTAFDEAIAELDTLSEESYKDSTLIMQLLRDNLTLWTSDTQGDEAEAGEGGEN
p47phox inh: p47phox (human) inhibition | P14598 | p47phox/p22phox peptide binding, fluorescence polarization, 2 h | 0.53% of 220,000 active | inhibition, % at 24.7 µM
SUMO HTRF inh: inhibitors of human SUMOylation (UBC9). P63279. HTRF SUMOylation assay, SAE1/SAE2 + UBC9, in vitro. inhibition, % at 35 µM. 0.36% of 290,000 active; in the data active means inhibition above about 50%, passing the limit was not always enough
Target sequence (P63279 whole entry, looked up): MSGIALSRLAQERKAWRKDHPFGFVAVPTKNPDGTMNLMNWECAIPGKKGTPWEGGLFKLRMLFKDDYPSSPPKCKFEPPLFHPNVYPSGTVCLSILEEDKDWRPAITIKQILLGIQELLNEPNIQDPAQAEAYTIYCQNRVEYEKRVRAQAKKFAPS
Hits are given with their value; - = inactive; . = no result shown; + = active, no number; [ ] = another dose, or the depositor's remark. Most compounds without a hit are left out; they make up all but 1.3% or so of the library.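 How the source made its calls, unless noted: active means inhibition above about 30% (limit read from the data); inactive means the rest.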

SMILES | eIF4E 4G PPI | 14-3-3 Bad PPI | p47phox inh | SUMO HTRF inh
CC1=C(C(=O)N2CCc3ccccc32)C2(CCC(C)CC2)OC1=O (configuration not stated) | - | 83.5 | - | -
O=c1[nH]cc(N=Cc2cc([N+](=O)[O-])ccc2O)c(=O)[nH]1 | . | . | . | -
C/C(=N\Nc1ccc(C(=O)c2c(C)cc3ccccn23)cc1[N+](=O)[O-])c1ccc(O)cc1 | - | - | - | -
CCOC(=O)C1=C(O)CSC1=Nc1ccc(Cl)cc1 | - | - | + | -
O=c1[nH]cc(N=Cc2cc(Cl)cc(Cl)c2O)c(=O)[nH]1 | . | . | . | 57
Cc1cnc(NC(=O)c2ccc(-c3nc4ccccc4s3)o2)s1 | 59.1[fluorescence artefact?] | - | - | -
CC(C)N(C(=O)Nc1ccc2nsnc2c1)C(C)C | - | - | - | 100
O=C(O)CN1C(=O)/C(=C\c2cc(Br)ccc2OCc2ccccc2Cl)SC1=S | . | . | . | -
Nc1ncnc2c1ncn2[C@@H]1O[C@H](COP(=O)(O)O)[C@@H](O)[C@H]1O | . | . | . | 62.2
COc1ccc(N/C(=N\c2nc(C)cc(C)n2)NC(=O)C(C)C)cc1OC | - | 76 | - | -
Cn1cc(CN2CCC(CO)CC2)c(-c2ccc(Oc3ccccc3)cc2)n1 | - | - | - | -
Cc1ccccc1OCCC(=O)OCC(=O)Nc1ccc(C(N)=O)cc1 | - | - | - | -
CCCCN1C(=O)/C(=C/C=C2\SCCN2C)SC1=S | - | - | 54 | -
CC(=O)C1=C(C)OC2(O)c3ccccc3C(=O)C12O (configuration not stated) | - | - | - | .
COc1ccc(NC2c3ncccc3C(=O)N2Cc2ccccc2)c(OC)c1 (configuration not stated) | - | - | - | -
CCC(C)C(=O)Nc1cccc(SC)c1 (configuration not stated) | - | - | - | -
N#Cc1c(N2CCCC2)nc(N)c2c(N)nc(N3CCCC3)cc12 | - | - | - | 100
COc1cc(OC)cc(C(=O)NCC(=O)N2CCCCC2)c1 | - | - | - | -
Oc1ccc(C=Nc2ccc3ncccc3c2)c(O)c1 | - | - | - | 65
Cc1c(C(=O)NNc2c(Cl)cccc2Cl)n(C)oc1=O | - | - | - | -
CCCCN1C(=O)C(NC(C)=O)c2cc(Br)ccc21 (configuration not stated) | - | - | - | -
CC(C)c1nnc(NC(=O)C2CCCN2C(=O)Nc2ccccc2F)s1 (configuration not stated) | - | - | - | -
COc1ccc(NC(=O)C(=O)N/N=C/c2cccnc2)cc1 | 85.1 | - | - | -
C/C=C/c1ccc(OCCCNC2CCCC2)c(OC)c1 | - | - | - | -
O=C(CN1C(=O)NC2(CCCC2)C1=O)Nc1cccc(Cl)c1Cl | . | . | . | -
SMILES | eIF4E 4G PPI | 14-3-3 Bad PPI | p47phox inh | SUMO HTRF inh
CCCOCC1CC(CCc2nc(=S)[nH][nH]2)C(=O)O1 (configuration not stated) | - | - | - | -
COc1ccc(CNC[C@@H](CCCCN(C)Cc2ccc(OC)cc2)N2C[C@H](c3ccccc3)N(CCc3ccc(Cl)c(Cl)c3)C(=O)C2=O)cc1 | - | - | 50.2 | -
Cc1cc(C)nc(/N=c2/ssnc2Cl)c1 | - | - | - | -
Oc1ccc(C=Nc2cccc3ncccc23)c(O)c1 | - | - | - | -
COCc1nnc(NC(=O)c2ccccc2[N+](=O)[O-])s1 | - | - | - | -
COc1ccc2c(c1)C(=NNC(=O)c1ccccn1)c1cc(OC)ccc1-2 | - | - | 49 | -
COc1ccc(C)cc1NC(=O)c1ccc(NS(=O)(=O)c2cccs2)cc1 | . | . | . | -
O=C(NCc1ccccc1F)C1CCN(S(=O)(=O)c2ccccc2)CC1 | . | . | . | -
COc1ccccc1NC(=O)COc1ccc(/C=N/NC(=O)CSCc2cc(C)cc(C)c2)cc1 | - | - | 34 | -
O=C(Nc1ccc(C2=NCCN2)cc1)c1ccc(C(=O)Nc2ccc(C3=NCCN3)cc2)c([N+](=O)[O-])c1 | - | 78.8 | - | -
Cc1cnc(NC(=O)CSc2nc3ccccc3s2)s1 | - | - | - | -
O=C(N[C@@H](Cc1c[nH]c2ccccc12)C(=O)O)C1CCN(S(=O)(=O)c2ccc(Cl)cc2)CC1 | . | . | . | -
Cc1ccc(CNC(=O)CCc2nc(-c3cccs3)no2)cc1 | - | - | 200 | -
COc1ccc(CCC(=O)Nc2ccc(C(=O)c3ccncc3)cc2)cc1 | . | . | . | -
